The antibiotic and cytotoxicity screens of Wong et al. (2023)
The whole screen tested about 39,000 compounds, of which about 3,300 (8.5%) were called active. The list comes from a sample in which actives are over-represented; it also holds similar structures and randomly drawn compounds.

test system: HepG2; assay: cytotoxicity call (relative viability < 0.9); conditions: 10 µM

SMILES	cytotoxicity call
C=CC(=O)NCCN1CCCCC1	inactive
Cc1ccc(S(=O)(=O)Nc2ccc3c(c2)C(=O)N([C@H](C)CO)C[C@@H](C)[C@@H](CN(C)Cc2ccc(C(F)(F)F)cc2)OCCCC[C@H](C)O3)cc1	active
COc1ccc2c3c([nH]c2c1)[C@H](CO)N(Cc1ccccc1)C[C@]13CCN(CC1)C(=O)Nc1cccc(c1)F	inactive
C[C@@H]1CCCCO[C@@H](CN(C)S(=O)(=O)c2ccc(F)cc2)[C@H](C)CN([C@@H](C)CO)C(=O)c2cc(NC(=O)Nc3ccc(C(F)(F)F)cc3)ccc2O1	inactive
C[C@@H]1CN([C@H](C)CO)C(=O)c2cc(NC(=O)CCC(F)(F)F)ccc2O[C@H]1CN(C)Cc1ccc(C(F)(F)F)cc1	inactive
C[C@H](CO)N1C[C@H](C)[C@@H](CN(C)S(=O)(=O)c2cccs2)Oc2ccc(NC(=O)Cc3ccccc3)cc2C1=O	inactive
CC(C)NCCCC[C@H](NC(=O)[C@H]1CCC(=O)N[C@@H](Cc2ccccc2)C(=O)N[C@H](Cc2ccc(O)cc2)C(=O)N[C@@H](CCCCNC(C)C)C(=O)N[C@H](CCCN=C(N)N)C(=O)N[C@@H](Cc2ccc3ccccc3c2)C(=O)NCC(=O)N1)C(N)=O	inactive
C[C@H](CO)N1C[C@H](C)[C@@H](CN(C)C(=O)c2ccccc2)OCCCC[C@H](C)Oc2ccc(NS(=O)(=O)c3cccs3)cc2C1=O	inactive
Cc1ccc(S(=O)(=O)N2C[C@H](O)COC[C@H]3O[C@@H](CC(=O)NCc4ccc5c(c4)OCO5)CC[C@@H]32)cc1	inactive
C[C@@H]1CCCCO[C@H](CN(C)S(=O)(=O)c2cn(C)cn2)[C@@H](C)CN([C@H](C)CO)C(=O)c2cc(NC(=O)c3ccncc3)ccc2O1	inactive
C[C@@H]1CCCCO[C@@H](CN(C)S(=O)(=O)c2ccccc2)[C@@H](C)CN([C@H](C)CO)C(=O)c2cc(NC(=O)Nc3ccc4c(c3)OCO4)ccc2O1	inactive
CC(C)NC(=O)N(C)C[C@H]1Oc2ccc(NC(=O)CCC(F)(F)F)cc2C(=O)N([C@@H](C)CO)C[C@H]1C	inactive
C[C@@H]1CN([C@@H](C)CO)C(=O)c2cc(NC(=O)NC3CCCCC3)ccc2O[C@H]1CN(C)C(=O)Nc1cccc2ccccc12	inactive
C[C@H](CO)N1C[C@H](C)[C@@H](CN(C)Cc2ccc(C(=O)O)cc2)Oc2ccc(NC(=O)Cn3cnnn3)cc2CC1=O	inactive
C[C@@H]1CCCCO[C@@H](CN(C)C(=O)CCCN(C)C)[C@H](C)CN([C@@H](C)CO)C(=O)c2cc(NS(=O)(=O)c3cn(C)cn3)ccc2O1	inactive
CCNC(=O)C[C@@H]1C=C[C@@H](NC(=O)C2CCOCC2)[C@@H](CO)O1	inactive
Cc1ccc(S(=O)(=O)N(C)C[C@H]2Oc3ccc(NS(=O)(=O)c4cccs4)cc3CC(=O)N([C@H](C)CO)C[C@H]2C)cc1	inactive
COc1cc2c(cc1O)CCN[C@]21CS[C@@H]2c3c(OC(C)=O)c(C)c4c(c3[C@H](COC1=O)N1[C@@H]2[C@H]2c3c(cc(C)c(OC)c3O)C[C@@H]([C@@H]1O)N2C)OCO4	active
Cc1ccc(S(=O)(=O)Nc2ccc3c(c2)C(=O)N([C@@H](C)CO)C[C@H](C)[C@H](CN(C)C(=O)CCC(F)(F)F)OCCCC[C@@H](C)O3)cc1	inactive

SMILES	cytotoxicity call
C[C@@H]1CCCCO[C@H](CN(C)Cc2ccc(Cl)c(Cl)c2)[C@@H](C)CN([C@H](C)CO)C(=O)c2cc(NS(=O)(=O)c3ccc(Cl)cc3)ccc2O1	active
C[C@@H]1CCCCO[C@@H](CN(C)S(C)(=O)=O)[C@H](C)CN([C@@H](C)CO)C(=O)c2cc(NC(=O)Nc3ccc(C(F)(F)F)cc3)ccc2O1	inactive
C[C@@H]1CN([C@@H](C)CO)C(=O)c2cc(/C=C/c3ccccc3)cnc2O[C@H]1CN(C)C(=O)CN1CCOCC1	inactive
C[C@H](CO)N1C[C@H](C)[C@@H](CN(C)Cc2ccc3c(c2)OCO3)Oc2ccc(NS(=O)(=O)c3ccccc3)cc2CC1=O	inactive
CCOC(=O)c1c(CN2CCN(CCOCCO)CC2)n(-c2ccccc2)c2cc(Br)c(O)cc12	active
Cc1ccccc1-c1ccc2c(c1)O[C@@H](CN(C)C(=O)Nc1ccc(C(F)(F)F)cc1)[C@@H](C)CN([C@@H](C)CO)S2(=O)=O	inactive
O=C(CCCCC(=O)N/N=C/[C@H](O)[C@@H](O)[C@H](O)[C@H](O)CO)NO	inactive
C[C@H]1CN([C@@H](C)CO)C(=O)c2cc(NS(=O)(=O)c3ccc(F)cc3)ccc2O[C@@H]1CN(C)S(=O)(=O)c1cn(C)cn1	inactive
COc1cccc(CN(C)C[C@@H]2OCc3ccccc3-c3c(n(C)c4ccccc34)C(=O)N([C@@H](C)CO)C[C@H]2C)c1	inactive
C[C@@H]1CCCCO[C@H](CN(C)Cc2ccc(C(F)(F)F)cc2)[C@@H](C)CN([C@@H](C)CO)C(=O)c2cc(NC(=O)Nc3ccc4c(c3)OCO4)ccc2O1	active
COCC#Cc1cnc2c(c1)C(=O)N([C@H](C)CO)C[C@H](C)[C@H](CN(C)C(=O)CN1CCOCC1)O2	inactive
Cc1cc(C(=O)Nc2cccc3c2O[C@@H](CN(C)Cc2ccc(Oc4ccccc4)cc2)[C@H](C)CN([C@@H](C)CO)C3=O)n(C)n1	inactive
C[C@@H]1CN([C@@H](C)CO)C(=O)c2cc(NC(=O)Nc3ccccc3)ccc2O[C@@H]1CN(C)Cc1ccc(Oc2ccccc2)cc1	active
O=C(N[C@H](c1ccc(Cl)cc1)c1ccccn1)C1CCN(CCOc2ccc(Cl)cc2Cl)CC1	inactive
Cc1noc(C)c1S(=O)(=O)Nc1ccc2c(c1)CC(=O)N([C@H](C)CO)C[C@@H](C)[C@@H](CN(C)Cc1ccc(Oc3ccccc3)cc1)O2	inactive
C[C@@H]1CN([C@H](C)CO)C(=O)c2cc(C#CCN(C)C)cnc2O[C@@H]1CN(C)C(=O)CCN1CCCCC1	inactive
C[C@@H]1CN([C@H](C)CO)C(=O)c2cc(NC(=O)Nc3ccc(F)cc3)ccc2O[C@@H](C)CCCCO[C@H]1CN(C)Cc1ccc(Cl)c(Cl)c1	active
CC(C)=CCC1=C(O)C(=O)c2ccccc2C1=O	inactive
S=c1[nH]nc(C2CCCCC2)[nH]1	inactive

SMILES	cytotoxicity call
COc1ccc(S(=O)(=O)N(C)C[C@@H]2Oc3c(NS(=O)(=O)c4cn(C)cn4)cccc3C(=O)N([C@H](C)CO)C[C@H]2C)cc1	inactive
Cc1noc(C)c1NC(=O)Nc1ccc2c(c1)C(=O)N([C@H](C)CO)C[C@H](C)[C@H](CN(C)C(=O)C1CCCCC1)OCCCC[C@@H](C)O2	inactive
C[C@@H]1CN([C@H](C)CO)C(=O)c2cc(NC(=O)Nc3ccccc3)ccc2O[C@@H](C)CCCCO[C@@H]1CN(C)CC1CCCCC1	inactive
Cc1noc(C)c1S(=O)(=O)Nc1cccc2c1O[C@H](CN(C)C(=O)NC(C)C)[C@H](C)CN([C@@H](C)CO)C2=O	inactive
C[C@@H]1CN([C@@H](C)CO)C(=O)c2cccc(NS(=O)(=O)c3ccc(F)cc3)c2O[C@@H]1CN(C)S(=O)(=O)c1cccs1	inactive
C=CCNC(=O)C(=O)NC[C@H]1OCCCN1S(=O)(=O)c1ccccc1	inactive
C[C@H]1CCCCO[C@H](CN(C)C(=O)C2CCCCC2)[C@@H](C)CN([C@@H](C)CO)C(=O)c2cc(NC(=O)NC3CCCCC3)ccc2O1	inactive
C[C@@H]1CN([C@@H](C)CO)S(=O)(=O)c2ccc(C#Cc3ccncc3)cc2O[C@@H]1CN(C)S(=O)(=O)c1ccccc1	active
C[C@H](CO)N1C[C@H](C)[C@H](CN(C)C)OCCCC[C@H](C)Oc2ccc(NC(=O)Nc3cccc4ccccc34)cc2C1=O	inactive
COc1cc2c(cc1-c1coc3c4c(c(OC)cc3c1=O)OC(C)(C)CC4)OCO2	inactive
Cc1noc(C)c1NC(=O)Nc1ccc2c(c1)C(=O)N([C@H](C)CO)C[C@@H](C)[C@H](CN(C)Cc1ccc(Cl)c(Cl)c1)OCCCC[C@H](C)O2	inactive
NC(=O)CCN1CCn2c1nc1ccccc12	inactive
C[C@H]1CN([C@@H](C)CO)C(=O)c2cccc(NC(=O)Nc3ccc(C(F)(F)F)cc3)c2O[C@@H]1CN(C)CC1CCCCC1	active
C[C@H](CO)N1C[C@H](C)[C@H](CN(C)Cc2ccc(-c3ccccc3)cc2)Oc2c(NS(=O)(=O)c3ccc(Cl)cc3)cccc2C1=O	inactive
COc1ccc(CN(C)C[C@@H]2OCCCC[C@@H](C)Oc3ccc(NC(=O)CCCCCC(=O)Nc4ccccc4N)cc3C(=O)N([C@H](C)CO)C[C@@H]2C)cc1	inactive
CCCC(=O)Nc1ccc2c(c1)C(=O)N(C)C[C@@H](OC)[C@H](C)CN(Cc1ccc(-c3ccccn3)cc1)[C@@H](C)CO2	inactive
COc1ccc(S(=O)(=O)Nc2ccc3c(c2)[C@@H]2C[C@H](CC(=O)NCC4CC4)O[C@H](CO)[C@@H]2O3)cc1	inactive
COc1ccc(CN(C)C[C@@H]2OCCCC[C@@H](C)Oc3ccc(NC(=O)Nc4cccc5ccccc45)cc3C(=O)N([C@H](C)CO)C[C@H]2C)cc1	active
